Results: PubChem BioAssay (NCATS)
Inconclusive results are not listed. Activity calls are given as the source filed them. Calls follow the shape of the dose curve; as a rule, active = well fitted curve in the direction sought with a large enough effect; inconclusive = small, poorly fitted or top-dose-only effect, or another doubt; inactive = no such curve, though single readings can be large or run the other way.

Molecular target: phosphoglycerate mutase (Leishmania major) (UniProt Q4Q090)
Assay: qHTS Validation Assay to Find Inhibitors of Phosphoglycerate Mutase (AID 504548)
Settings: biochemical enzyme activity; series mostly up to 57.5 µM
Source text: NIH Molecular Libraries Probe Production Network [MLPCN]
NIH Chemical Genomics Center [NCGC]
PI Name: Malcolm Walkinshaw, University of Edinburgh
Several species of the Trypanosomatidae family of parasitic protozoans cause a spectrum of diseases throughout the tropical and subtropical world. Sleeping sickness, caused by two subspecies of Trypanosoma brucei, is endemic to areas of sub-Saharan Africa, while Chagas disease, a manifestation of Trypanosoma cruzi infection, is prevalent throughout Central and South America. In addition, many species of Leishmania are responsible for a range of cutaneous and visceral diseases, causing ulcers, destructive lesions and kalaazar, a lethal infection of the viscera. Collectively, these organisms infect 30 million people worldwide (~500 million live in endemic areas), and account for ~130,000 deaths annually. Given their debilitating and prevalent nature, trypanosomatid parasites impose a heavy medical, economic and social burden on entire populations, primarily in the developing world. The problem is further exacerbated by the fact that existing treatments have progressed little in the past 50 years, and current drugs show high toxicity and poor efficacy.
Blood-stream stages of T. brucei are entirely dependent on glycolysis as a source of ATP, and the tricarboxylic acid cycle and oxidative phosphorylation are both repressed. Glycolysis in axenically cultured T. cruzi, representing the intracellular pathogenic stage, is also essential for these parasites. […] Previous studies have shown that the glycolytic enzyme, phosphoglycerate mutase (PGAM), is a viable target for drugs to kill these parasites. […] Furthermore, the cobalt centers present within PGAM are only found in trypanosomatid and plant PGAMs, and are known to be required for activity, thereby providing an additional target. Moreover, trypanosomatid PGAMs are completely different from the enzyme that performs the same function in humans: the parasite and host enzymes share no structural or even mechanistic features; specificity is therefore unlikely to be an issue.
NCGC Assay Protocol Summary:
Briefly, 3ul of substrate buffer (all columns) are dispensed into Greiner white solid bottom 1536-well assay plates. Compounds are then transferred via Kalypsys pin tool equipped with 1536-pin array (10nl slotted pins, V&P Scientific, San Diego, CA). Following addition of compound, 1ul of Lm PGAM (1.25nM final concentration, columns […]) is added to initiate the reaction; columns 3-4 receive only TEA buffer as negative controls. The plates are then incubated at room temperature for 45 minutes. Kinase-GloPlus reagent is added (2ul) and plates incubated for 10 minutes, before being transferred to a ViewLux high-throughput CCD imager (PerkinElmer) wherein single end-point measurements of luminescence are acquired using a clear filter. All reagents are diluted in an assay buffer consisting of 100 mM TEA (pH 7.6), 5 mM MgCl2 and 0.01% Tween-20.

phosphoglycerate mutase (Leishmania major), sequence (Q4Q090 1-553): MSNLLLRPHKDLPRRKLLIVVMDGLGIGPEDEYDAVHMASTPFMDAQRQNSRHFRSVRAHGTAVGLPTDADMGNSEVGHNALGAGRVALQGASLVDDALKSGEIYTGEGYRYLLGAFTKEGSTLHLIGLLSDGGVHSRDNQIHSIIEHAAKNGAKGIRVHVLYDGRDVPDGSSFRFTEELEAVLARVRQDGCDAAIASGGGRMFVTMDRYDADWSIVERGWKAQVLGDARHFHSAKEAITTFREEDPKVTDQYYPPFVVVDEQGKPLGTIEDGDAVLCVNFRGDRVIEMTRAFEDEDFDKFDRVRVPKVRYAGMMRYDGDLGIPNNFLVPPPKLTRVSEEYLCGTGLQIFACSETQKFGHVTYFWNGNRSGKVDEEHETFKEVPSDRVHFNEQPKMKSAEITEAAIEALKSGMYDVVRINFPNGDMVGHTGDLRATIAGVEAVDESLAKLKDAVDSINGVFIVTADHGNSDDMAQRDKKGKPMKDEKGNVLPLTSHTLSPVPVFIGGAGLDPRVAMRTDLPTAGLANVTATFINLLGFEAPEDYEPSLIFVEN

Structure (SMILES) | outcome
O=C(O)c1cc2cc(Cc3cccnc3)ccc2o1 | inactive
COc1cc(NS(C)(=O)=O)ccc1Nc1c2ccccc2nc2ccccc12 | inactive
CNCCC(Oc1ccccc1C)c1ccccc1 (centres undefined) | inactive
O=C1CCC(c2ccc(-n3ccnc3)cc2)=NN1 | inactive
CNCCC=C1c2ccccc2CCc2ccccc21 | inactive
N[C@H](CO)C(=O)O | inactive
Nc1cc(Cl)c(NC2=NCCN2)c(Cl)c1 | inactive
COc1cc2c(cc1O)CC[C@@H]1[C@@H]2CC[C@]2(C)[C@@H](O)CC[C@@H]12 | inactive
N[C@@H](Cc1cnc[nH]1)C(=O)O | inactive
CC(=O)O[C@H]1C[C@@H]2CC[C@@H]3[C@H](CC[C@@]4(C)[C@H]3C[C@H]([N+]3(C)CCCCC3)[C@@H]4OC(C)=O)[C@@]2(C)C[C@@H]1[N+]1(C)CCCCC1 | inactive
CCCn1c(=O)[nH]c(=O)c2[nH]cnc21 | inactive
CCCC1O[C@@H]2C[C@H]3[C@@H]4CCC5=CC(=O)C=C[C@]5(C)[C@H]4[C@@H](O)C[C@]3(C)[C@]2(C(=O)CO)O1 (some centres undefined) | inactive
C[C@]12CC[C@@H]3c4ccc(O)cc4CC[C@H]3[C@@H]1CC[C@@H]2O | inactive
C[N+]1(CCCCC[N+]2(C)CCCC2)CCCC1 | inactive
COC(=O)[C@H]1[C@H]2C[C@H]3c4[nH]c5ccccc5c4CCN3C[C@H]2CC[C@@H]1O | inactive
CC1(C)CCC(NC(=O)[C@@H](N)CCC(=O)O)CC1 | inactive
CC(CCc1ccccc1)NCC(O)c1ccc(O)c(C(N)=O)c1 (centres undefined) | inactive
CN1C2CCC1CC(OC(=O)c1c[nH]c3ccccc13)C2 (centres undefined) | inactive
C[C@@H]1C(=O)NC2=Nc3cccc(Cl)c3CN21 | inactive
CC[C@H](C)C(=O)O[C@H]1CCC=C2C=C[C@H](C)[C@H](CC[C@@H]3C[C@@H](O)CC(=O)O3)[C@H]21 | inactive
CC(C)COC(=O)OCN1C(=O)CN(CCN2CC(=O)N(COC(=O)OCC(C)C)C(=O)C2)CC1=O | inactive
C1CCc2nnnn2CC1 | inactive
Oc1ccc(O)cc1 | inactive
CC(C)C[C@H]1C(=O)N2CCC[C@H]2[C@]2(O)O[C@](NC(=O)[C@@H]3C=C4c5cccc6[nH]c(Br)c(c56)C[C@H]4N(C)C3)(C(C)C)C(=O)N12 | inactive
